Laboratory results reported in the supplement of paper PMC11732987, “Enantioselective OTUD7B fragment discovery through chemoproteomics screening and high-throughput optimisation” (Communications Chemistry, 2025).

Assays:
Assay in all cases: log2 ratio of Biotin-Ahx-Ub-VS probe labelling (fragment/DMSO); higher = less target engagement (more negative = stronger competition), active = hit call of the paper (q ≤ 0.05, log2 ratio ≤ -1)
Settings in all cases: compound concentration: 200 uM; treatment time: 3 h
USP19 = target: T1, USP19 (UniProt O94966)
T1 sequence (whole entry): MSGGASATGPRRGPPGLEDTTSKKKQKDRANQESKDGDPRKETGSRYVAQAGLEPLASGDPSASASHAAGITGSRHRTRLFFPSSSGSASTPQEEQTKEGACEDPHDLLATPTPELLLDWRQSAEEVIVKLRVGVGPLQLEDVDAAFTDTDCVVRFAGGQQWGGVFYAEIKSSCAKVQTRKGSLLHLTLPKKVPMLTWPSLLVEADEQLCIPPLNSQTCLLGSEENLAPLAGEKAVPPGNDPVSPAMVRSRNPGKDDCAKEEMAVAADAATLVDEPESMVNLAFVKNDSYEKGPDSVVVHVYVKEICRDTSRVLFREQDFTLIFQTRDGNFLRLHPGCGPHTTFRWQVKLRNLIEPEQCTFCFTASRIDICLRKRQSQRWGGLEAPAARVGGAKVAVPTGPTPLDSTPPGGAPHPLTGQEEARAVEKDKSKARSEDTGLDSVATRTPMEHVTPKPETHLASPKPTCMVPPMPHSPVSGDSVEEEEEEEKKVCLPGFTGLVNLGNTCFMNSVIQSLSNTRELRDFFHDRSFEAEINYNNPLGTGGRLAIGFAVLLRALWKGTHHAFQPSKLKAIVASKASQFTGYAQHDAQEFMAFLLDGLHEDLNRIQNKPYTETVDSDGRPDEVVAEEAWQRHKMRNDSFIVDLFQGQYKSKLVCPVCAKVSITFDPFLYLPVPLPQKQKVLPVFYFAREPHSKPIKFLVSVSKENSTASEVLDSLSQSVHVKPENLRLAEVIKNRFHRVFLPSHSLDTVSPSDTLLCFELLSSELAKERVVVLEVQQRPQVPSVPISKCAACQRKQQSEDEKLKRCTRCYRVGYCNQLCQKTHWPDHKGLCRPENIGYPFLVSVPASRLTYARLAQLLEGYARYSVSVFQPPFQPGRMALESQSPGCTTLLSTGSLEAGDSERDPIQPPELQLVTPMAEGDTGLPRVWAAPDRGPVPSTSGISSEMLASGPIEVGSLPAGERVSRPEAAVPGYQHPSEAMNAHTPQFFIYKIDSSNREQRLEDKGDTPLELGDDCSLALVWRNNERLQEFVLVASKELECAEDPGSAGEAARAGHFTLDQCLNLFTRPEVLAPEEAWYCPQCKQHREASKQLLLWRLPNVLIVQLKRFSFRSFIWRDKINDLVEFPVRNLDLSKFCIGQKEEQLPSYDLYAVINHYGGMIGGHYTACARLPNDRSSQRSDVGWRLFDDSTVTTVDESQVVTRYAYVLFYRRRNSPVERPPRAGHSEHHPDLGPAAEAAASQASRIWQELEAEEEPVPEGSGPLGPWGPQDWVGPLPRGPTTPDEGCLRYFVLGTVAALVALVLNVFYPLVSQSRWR
Outline: (§1)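 Global-median-normalised Spectronaut label-free quantities were compared by unpaired t-test, and values are average log2 ratios of fragment over vehicle. Only proteins with ≥2 unique peptides were used. HEK293T lysate (495 µg per sample) was treated in triplicate with fragment at 200 µM or vehicle for 3 h and then with Biotin-Ahx-Ub-VS at 0.5 µM final for 1 h. Labelled DUBs were then NeutrAvidin-enriched, digested with LysC and trypsin, and run by diaPASEF LC-MS/MS.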

USP24 = USP24 (UniProt Q9UPU5)
Outline: as §1

USP25 = target: T2, USP25 (UniProt Q9UHP3)
T2 sequence (whole entry): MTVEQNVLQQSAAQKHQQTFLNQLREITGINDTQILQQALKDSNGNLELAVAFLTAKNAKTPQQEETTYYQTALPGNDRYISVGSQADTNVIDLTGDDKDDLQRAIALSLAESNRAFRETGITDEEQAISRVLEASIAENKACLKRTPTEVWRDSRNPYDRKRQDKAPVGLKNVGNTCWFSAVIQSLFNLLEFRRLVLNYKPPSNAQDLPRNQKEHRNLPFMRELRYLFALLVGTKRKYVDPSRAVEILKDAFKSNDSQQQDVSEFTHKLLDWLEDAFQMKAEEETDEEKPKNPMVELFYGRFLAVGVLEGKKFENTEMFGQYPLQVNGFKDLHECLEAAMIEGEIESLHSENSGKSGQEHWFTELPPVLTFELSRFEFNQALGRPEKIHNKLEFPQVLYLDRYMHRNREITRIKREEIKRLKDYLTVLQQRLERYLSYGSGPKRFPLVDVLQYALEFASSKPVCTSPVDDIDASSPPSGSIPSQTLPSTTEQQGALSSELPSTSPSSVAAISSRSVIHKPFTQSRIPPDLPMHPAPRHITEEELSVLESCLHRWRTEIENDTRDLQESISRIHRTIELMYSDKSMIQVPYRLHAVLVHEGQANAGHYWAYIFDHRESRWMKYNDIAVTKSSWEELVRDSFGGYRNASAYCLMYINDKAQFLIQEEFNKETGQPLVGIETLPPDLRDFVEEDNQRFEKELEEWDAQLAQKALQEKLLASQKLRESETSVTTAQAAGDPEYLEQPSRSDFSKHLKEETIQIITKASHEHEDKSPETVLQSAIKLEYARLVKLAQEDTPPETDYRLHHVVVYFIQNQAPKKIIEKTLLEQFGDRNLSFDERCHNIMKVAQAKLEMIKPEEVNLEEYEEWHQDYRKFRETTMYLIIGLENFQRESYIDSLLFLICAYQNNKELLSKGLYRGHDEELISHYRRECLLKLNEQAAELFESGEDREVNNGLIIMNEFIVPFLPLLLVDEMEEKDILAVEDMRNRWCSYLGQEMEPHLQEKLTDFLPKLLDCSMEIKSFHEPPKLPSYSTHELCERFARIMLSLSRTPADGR
Outline: as §1

USP28 = target: T3, USP28 (UniProt Q96RU2)
T3 sequence (whole entry): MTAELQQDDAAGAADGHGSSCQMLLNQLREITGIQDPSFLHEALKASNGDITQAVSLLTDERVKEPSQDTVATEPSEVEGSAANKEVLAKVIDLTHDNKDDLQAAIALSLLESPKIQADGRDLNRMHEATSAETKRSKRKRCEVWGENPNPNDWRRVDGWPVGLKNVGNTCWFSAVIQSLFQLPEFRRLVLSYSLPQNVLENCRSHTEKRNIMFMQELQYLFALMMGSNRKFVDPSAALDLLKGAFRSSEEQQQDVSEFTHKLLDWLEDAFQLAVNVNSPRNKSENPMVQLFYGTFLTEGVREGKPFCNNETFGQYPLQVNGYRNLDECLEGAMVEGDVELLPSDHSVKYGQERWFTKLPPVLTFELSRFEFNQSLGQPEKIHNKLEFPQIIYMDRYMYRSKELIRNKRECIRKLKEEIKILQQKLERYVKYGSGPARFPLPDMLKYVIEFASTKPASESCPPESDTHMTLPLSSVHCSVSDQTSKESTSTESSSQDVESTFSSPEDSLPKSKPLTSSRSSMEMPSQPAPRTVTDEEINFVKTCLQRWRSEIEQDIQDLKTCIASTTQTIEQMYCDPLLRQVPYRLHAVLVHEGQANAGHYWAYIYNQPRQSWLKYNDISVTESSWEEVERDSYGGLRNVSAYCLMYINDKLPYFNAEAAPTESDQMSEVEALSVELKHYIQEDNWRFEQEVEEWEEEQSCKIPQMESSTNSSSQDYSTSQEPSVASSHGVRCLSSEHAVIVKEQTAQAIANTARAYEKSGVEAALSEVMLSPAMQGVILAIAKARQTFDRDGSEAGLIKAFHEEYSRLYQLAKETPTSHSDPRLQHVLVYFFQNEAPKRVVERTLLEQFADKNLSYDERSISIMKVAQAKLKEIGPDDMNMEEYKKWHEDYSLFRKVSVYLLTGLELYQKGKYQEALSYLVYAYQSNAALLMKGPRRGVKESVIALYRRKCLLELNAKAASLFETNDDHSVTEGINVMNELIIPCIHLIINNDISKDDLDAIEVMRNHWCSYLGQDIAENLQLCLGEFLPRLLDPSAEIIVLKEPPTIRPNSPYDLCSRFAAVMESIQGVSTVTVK
Outline: as §1

Measured: log2 ratio of Biotin-Ahx-Ub-VS probe labelling

USP24, sequence (Q9UPU5 whole entry): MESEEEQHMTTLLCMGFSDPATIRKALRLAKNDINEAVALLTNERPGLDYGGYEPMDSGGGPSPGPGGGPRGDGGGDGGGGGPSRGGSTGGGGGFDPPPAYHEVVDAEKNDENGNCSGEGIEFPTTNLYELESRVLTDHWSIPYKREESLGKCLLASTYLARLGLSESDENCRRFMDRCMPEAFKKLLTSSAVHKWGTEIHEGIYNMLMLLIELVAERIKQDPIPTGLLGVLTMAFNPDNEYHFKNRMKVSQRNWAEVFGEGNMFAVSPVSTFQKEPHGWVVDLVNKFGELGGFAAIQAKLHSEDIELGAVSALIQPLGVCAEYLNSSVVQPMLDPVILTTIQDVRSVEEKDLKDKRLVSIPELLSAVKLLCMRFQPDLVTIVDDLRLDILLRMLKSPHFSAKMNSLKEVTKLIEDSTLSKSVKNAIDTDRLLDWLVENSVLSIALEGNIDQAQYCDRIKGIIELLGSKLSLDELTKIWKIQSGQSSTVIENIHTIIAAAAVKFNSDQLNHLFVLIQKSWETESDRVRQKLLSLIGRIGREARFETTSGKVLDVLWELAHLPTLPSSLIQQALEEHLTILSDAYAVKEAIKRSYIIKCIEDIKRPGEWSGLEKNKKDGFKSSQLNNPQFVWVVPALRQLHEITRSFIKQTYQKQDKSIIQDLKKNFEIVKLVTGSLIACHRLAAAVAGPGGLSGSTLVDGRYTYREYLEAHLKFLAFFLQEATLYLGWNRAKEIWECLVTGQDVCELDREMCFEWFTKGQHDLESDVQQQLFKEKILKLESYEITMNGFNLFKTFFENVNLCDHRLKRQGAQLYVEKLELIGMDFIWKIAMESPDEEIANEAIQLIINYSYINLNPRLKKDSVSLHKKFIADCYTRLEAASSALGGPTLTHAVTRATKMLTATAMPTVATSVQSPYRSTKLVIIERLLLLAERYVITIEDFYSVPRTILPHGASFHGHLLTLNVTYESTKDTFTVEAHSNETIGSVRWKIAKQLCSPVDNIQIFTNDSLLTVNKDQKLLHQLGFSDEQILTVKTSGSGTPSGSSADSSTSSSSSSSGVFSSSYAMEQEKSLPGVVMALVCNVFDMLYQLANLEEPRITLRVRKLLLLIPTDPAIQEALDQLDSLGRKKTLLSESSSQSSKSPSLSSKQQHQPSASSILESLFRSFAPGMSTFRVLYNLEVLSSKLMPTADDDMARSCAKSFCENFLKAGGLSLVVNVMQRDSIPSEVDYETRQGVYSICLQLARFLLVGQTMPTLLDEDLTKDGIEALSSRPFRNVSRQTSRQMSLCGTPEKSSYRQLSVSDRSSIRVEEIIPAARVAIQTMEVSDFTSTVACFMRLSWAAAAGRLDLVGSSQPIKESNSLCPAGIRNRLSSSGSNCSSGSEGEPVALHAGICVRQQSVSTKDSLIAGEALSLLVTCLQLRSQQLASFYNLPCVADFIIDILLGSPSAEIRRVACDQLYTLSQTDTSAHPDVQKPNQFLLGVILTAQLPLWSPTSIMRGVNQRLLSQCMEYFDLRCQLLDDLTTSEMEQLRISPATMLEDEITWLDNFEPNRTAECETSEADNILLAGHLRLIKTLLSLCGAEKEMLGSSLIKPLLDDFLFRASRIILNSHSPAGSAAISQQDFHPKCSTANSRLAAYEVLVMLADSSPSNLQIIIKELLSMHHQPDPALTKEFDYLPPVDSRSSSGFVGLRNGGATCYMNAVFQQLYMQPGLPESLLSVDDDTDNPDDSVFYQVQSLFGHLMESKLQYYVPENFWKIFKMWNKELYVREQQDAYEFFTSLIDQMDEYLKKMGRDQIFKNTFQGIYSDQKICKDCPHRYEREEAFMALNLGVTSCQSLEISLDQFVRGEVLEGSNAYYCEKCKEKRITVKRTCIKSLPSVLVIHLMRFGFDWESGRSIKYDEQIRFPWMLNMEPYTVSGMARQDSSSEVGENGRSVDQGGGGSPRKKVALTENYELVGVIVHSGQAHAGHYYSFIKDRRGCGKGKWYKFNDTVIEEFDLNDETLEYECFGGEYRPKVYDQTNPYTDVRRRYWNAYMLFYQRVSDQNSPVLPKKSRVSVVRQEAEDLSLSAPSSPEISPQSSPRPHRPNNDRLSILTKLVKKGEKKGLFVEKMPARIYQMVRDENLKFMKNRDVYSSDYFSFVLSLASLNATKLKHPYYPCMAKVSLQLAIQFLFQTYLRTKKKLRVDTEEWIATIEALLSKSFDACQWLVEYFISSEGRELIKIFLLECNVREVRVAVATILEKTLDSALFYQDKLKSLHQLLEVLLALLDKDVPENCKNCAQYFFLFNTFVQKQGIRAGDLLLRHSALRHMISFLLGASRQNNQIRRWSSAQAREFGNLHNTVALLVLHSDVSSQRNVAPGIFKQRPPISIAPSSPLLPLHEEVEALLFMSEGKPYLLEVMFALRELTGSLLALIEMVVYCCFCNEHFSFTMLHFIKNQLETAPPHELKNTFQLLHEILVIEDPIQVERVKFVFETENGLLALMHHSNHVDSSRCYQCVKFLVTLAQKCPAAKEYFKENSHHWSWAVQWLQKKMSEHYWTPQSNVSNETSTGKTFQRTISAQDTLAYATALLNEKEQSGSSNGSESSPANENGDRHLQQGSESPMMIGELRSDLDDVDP

O=C(CCl)N(Cc1ccsc1)C1CC1
inactive: USP19 -0.0676 | USP24 -0.704 | USP25 -0.45 | USP28 -0.283
